A selection: hits, their analogues and other compounds. The true share with any hit is near 3%.
TRPM1 prom inh: reduces MITF-dependent TRPM1 promoter luciferase signal | hit rate 0.83% among 330,000 | inhibition, % at 12.5 µM | SK-MEL-5 TRPM1 promoter luciferase, 24 h;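 active = mean inhibition across replicates of 60% or more, whatever share of single replicates reaches that level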
LMP1 NFkB inh: inhibitors of Epstein-Barr LMP1-induced NF-kappaB reporter | LMP1-induced NF-kappaB luciferase reporter cells, luminescence | inhibition, % at 12.5 µM | hit rate 0.69% among 350,000 | AID 504558; in the data active = inhibition above about 41%
TWEAK-Fn14 inh: TWEAK-Fn14 signaling inhibition; AID 1159606; inhibition, % at 10 µM; TWEAK-stimulated Fn14 reporter cells, luciferase luminescence, 8 h; hit rate 2% among 360,000; in the data active = inhibition above about 50%
LGR2 inh: inhibitors of bursicon-induced Drosophila LGR2 receptor cAMP signaling; HEK293 LGR2, CRE-luciferase, bursicon-stimulated, 4 h; inhibition, % at 9.99 µM; hit rate 0.35% among 380,000; AID 720647;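 active = drop in luminescence signal, shown as inhibition above about 50% in the replicate tests, limit read from the data, passing the limit was not always enough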;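 also: agonist challenge used bursicon conditioned medium at about half maximal strength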
MITF TRPM1 HTS: MITF TRPM1 promoter activation in melanoma cells. activation, % at 12.5 µM. SK-MEL-5 TRPM1-promoter luciferase, 24 h; % of positive control, neutral wells = 0. hit rate 0.75% among 300,000;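 active = mean activation of at least 80% with every replicate also reaching 80%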
TROY NFkB inh: blocks TROY-dependent signaling in reporter cells; Q293 LMP1-TROYcd NF-kB luciferase reporter, 4 h; inhibition, % at 10 µM; hit rate 0.98% among 360,000;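 active = compounds whose plate-normalised and pattern-corrected inhibition of the luciferase reporter signal at the single screening dose is 50% or more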
Hits are given with their value.

`CC(C)c1ccc(-c2cc(C(=O)N3N=C(C(F)F)CC3(O)C(F)F)c3ccccc3n2)cc1` (stereo unspecified) gave TRPM1 prom inh inactive, LMP1 NFkB inh inactive, TWEAK-Fn14 inh inactive, MITF TRPM1 HTS inactive and TROY NFkB inh inactive.
For Cc1nc(NC(=O)c2ccco2)sc1C(=O)O the results were TRPM1 prom inh inactive, LMP1 NFkB inh inactive, TWEAK-Fn14 inh 59.4, LGR2 inh inactive, MITF TRPM1 HTS inactive and TROY NFkB inh inactive.
Cc1cc(C)cc(CC(Cc2nc3ccccc3[nH]2)c2nc3ccccc3[nH]2)c1 (stereo unspecified) was read as TRPM1 prom inh inactive, LMP1 NFkB inh inactive, TWEAK-Fn14 inh 56, MITF TRPM1 HTS inactive and TROY NFkB inh 52.
`Cc1ccc(S(=O)(=O)N(C)c2ccc(OCC(=O)Nc3nc4c(ccc5ccccc54)s3)cc2)cc1` gave TRPM1 prom inh inactive, LMP1 NFkB inh inactive, TWEAK-Fn14 inh inactive, LGR2 inh inactive, MITF TRPM1 HTS inactive and TROY NFkB inh inactive.
Cc1cc(OCC(=O)Nc2ccccn2)c2c(C)cc(=O)oc2c1 was read as TRPM1 prom inh inactive, LMP1 NFkB inh 49, TWEAK-Fn14 inh inactive, LGR2 inh inactive, MITF TRPM1 HTS inactive and TROY NFkB inh inactive.
Screening COc1ccc(Cn2c(SCc3cc(C)ccc3C)nc3cc(OC)c(OC)cc3c2=N)cc1 returned TRPM1 prom inh 89, LMP1 NFkB inh inconclusive, TWEAK-Fn14 inh inactive and TROY NFkB inh inactive.
For O=C(Nc1ccc(-c2nc3ccccc3o2)cc1)c1ccc2c(c1)OCO2 the results were TRPM1 prom inh inactive, LMP1 NFkB inh inactive, TWEAK-Fn14 inh inactive, LGR2 inh inactive, MITF TRPM1 HTS inactive and TROY NFkB inh inactive.
C[C@H](CO)N1C[C@H](C)[C@H](CN(C)S(=O)(=O)c2ccccc2)OCc2cn(nn2)CCCC1=O was read as LGR2 inh inactive.
Screening CCCN(C)C[C@H]1Oc2cc(C#CC3CCCC3)ccc2S(=O)(=O)N([C@H](C)CO)C[C@H]1C returned LGR2 inh inactive.
Screening Cc1ccccc1NC(=O)COC(=O)c1ccc(S(C)(=O)=O)c([N+](=O)[O-])c1 returned TRPM1 prom inh inactive, LMP1 NFkB inh inactive, TWEAK-Fn14 inh inactive, LGR2 inh inactive, MITF TRPM1 HTS inactive and TROY NFkB inh inactive.
CCCCCCc1cc2cc(S(=O)(=O)c3ccc(F)cc3)c(=O)oc2cc1O was read as TRPM1 prom inh inactive, LMP1 NFkB inh inactive, TWEAK-Fn14 inh inactive, LGR2 inh inactive, MITF TRPM1 HTS inactive and TROY NFkB inh 51.
`O=C(NCC1CCCN(Cc2ccc3nonc3c2)C1)c1ccc(F)cc1` (stereo unspecified) gave TRPM1 prom inh inactive, LMP1 NFkB inh inactive, TWEAK-Fn14 inh inactive, LGR2 inh inactive, MITF TRPM1 HTS inactive and TROY NFkB inh 71.
For CCCCOc1ccc(CSC(CC(=O)O)C(=O)O)cc1 (stereo unspecified) the results were TRPM1 prom inh inactive, LMP1 NFkB inh inactive, TWEAK-Fn14 inh 70 and MITF TRPM1 HTS inactive.
`O=C(c1cc(-c2ccc3c(c2)OCO3)on1)N1CCCCC1` gave TRPM1 prom inh inactive, LMP1 NFkB inh inactive, TWEAK-Fn14 inh 78, LGR2 inh inactive, MITF TRPM1 HTS inactive and TROY NFkB inh inactive.
`CC(C)NC(=O)Nc1ccc2c(c1)C(=O)N([C@H](C)CO)C[C@@H](C)[C@H](CN(C)C(=O)C1CCCCC1)OCCCC[C@H](C)O2` gave LGR2 inh inactive.
Screening CC(C)NC(=O)C1CCN(C(=O)N(C)C)CC1 returned TRPM1 prom inh inactive, LMP1 NFkB inh inactive, TWEAK-Fn14 inh 51.5, MITF TRPM1 HTS inactive and TROY NFkB inh inactive.
`CN=c1scc(C)n1/N=C/c1cc(Br)c(O)c(Br)c1` gave TRPM1 prom inh inactive, LMP1 NFkB inh inactive, TWEAK-Fn14 inh inactive, LGR2 inh inactive, MITF TRPM1 HTS inactive and TROY NFkB inh inactive.
For CCOC(=O)c1c(C)[nH]c(C(=O)NNC(=O)c2ccc(Br)cc2)c1C the results were TRPM1 prom inh inactive, LMP1 NFkB inh inactive, TWEAK-Fn14 inh 56.0, LGR2 inh inactive, MITF TRPM1 HTS inactive and TROY NFkB inh 54.8.
`COc1ccc(OC)c(S(=O)(=O)NCCc2ccccc2)c1` gave TRPM1 prom inh inactive, LMP1 NFkB inh inactive, TWEAK-Fn14 inh inactive, LGR2 inh inactive, MITF TRPM1 HTS inactive and TROY NFkB inh inactive.
CC(C)NC(=O)N(C)C[C@H]1OCCCC[C@@H](C)Oc2ccc(NC(=O)c3ccccc3)cc2C(=O)N([C@@H](C)CO)C[C@H]1C was read as LGR2 inh inactive.
For COc1cccc(NC(=O)N[C@@H]2CC[C@@H](CC(=O)Nc3ccccc3)O[C@H]2CO)c1 the results were LGR2 inh inactive.
